The values below come from PubChem BioAssay (NCATS).

Records with an inconclusive call do not appear. Entries that show only a call come without a potency. Active and inactive are the calls of the source. Calls follow the shape of the dose curve; as a rule, active = well fitted inhibition curve with a large enough effect; inconclusive = small, poorly fitted or top-dose-only effect; inactive = flat fitted curve, though single readings scatter.
Potency is read from the fitted curve at half-maximal effect.

The experiment has as its system JCK. The experiment in a line: qHTS profiling for inhibitors of Plasmodium falciparum proliferation (AID 504749). Also: nearly all actives have a fitted effect of over 60% in size. Particulars: P. falciparum in erythrocytes, SYBR Green DNA, 72 h; series mostly up to 12.8 µM. In short, it runs like this:
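Fluorescence of SYBR Green-bound parasite DNA, read at 485/535 nm, served as the growth measure. Infected erythrocytes were cultured with compound 72 h; artemisinin (0.29 uM) and DMSO wells defined the normalization range.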
Background: Quantitative high-throughput screening tests each substance at several concentrations.
As for `CCO[C@H]1O[C@@H]([C@H](COCc2ccccc2)OCc2ccccc2)[C@@H](OCc2ccccc2)[C@H]1O`, the Potency result was “inactive”.

Regarding `COc1cc(N[C@@H](C)CCCN)c2ncccc2c1`, the Potency was 3.98 µM (active).

For `O=C(OC[C@@H](O)CO)c1ccccc1Nc1ccnc2cc(Cl)ccc12`, the Potency result was “inactive”.

On to `CO[C@]1(NC(=O)[C@H](C(=O)O)c2ccc(O)cc2)C(=O)N2C(C(=O)O)=C(CSc3nnnn3C)CO[C@H]21`, for which the Potency result was “inactive”.

Turning to `COc1ccc2c(c1)N(C[C@@H](C)CN(C)C)c1ccccc1S2`, the Potency entry was “inactive”.

For the compound `CCC(=O)[C@@]1(C)[C@H](C)C[C@@H]2[C@@H]3CCC4=CC(=O)C=C[C@@]4(C)[C@H]3[C@H](O)C[C@]21C`, the Potency result was “inactive”.

Turning to `CCC(C)(C)C(=O)O[C@@H]1C[C@H](C)C=C2C=C[C@H](C)[C@@H](CC[C@H]3C[C@@H](O)CC(=O)O3)[C@H]21`, the Potency result was “inactive”.

`CCN(CC)[C@@H](C)CN1c2ccccc2Sc2ccccc21`: the Potency entry is “inactive”.

Take `CC=C(/C(=C/C)c1ccc(O)cc1)c1ccc(O)cc1`: the Potency result is “inactive”.

`CC1(C)S[C@@H]2[C@H](NC(=O)[C@@H](N)c3ccccc3)C(=O)N2[C@H]1C(=O)O[C@H]1OC(=O)c2ccccc21`: the Potency entry is “inactive”.
